Source: PubChem BioAssay (NCI)
The panel holds about 83,000 compounds, 20% with a hit somewhere; the sample as a whole holds those more often.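 Interpretation: 100, growth as untreated; towards 0, rising growth inhibition; 0, no net growth; 0 to -100, cell death. Compounds scoring below 10 were considered active.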 Active and inactive are the calls of the source.

Columns and labels:
Assay in all cases: NCI-60 one-dose screen, 48 h (100 = growth as untreated, 0 = no growth, -100 = all killed)
Settings in all cases: 10 µM unless noted
[1] = system: NCI-H23 lung
[2] = system: NCI-H226 lung
[3] = system: NCI-H322M lung
[4] = system: NCI-H460 lung
[5] = system: NCI-H522 lung
[6] = system: A549/ATCC NSCLC
[7] = system: 786-0 renal
[8] = system: DU-145 prostate
[9] = system: K-562 leukemia
[10] = system: MDA-MB-231 breast
[11] = system: RXF 393 renal
[12] = system: SF-268 CNS
[13] = system: SF-539 CNS
[14] = system: UACC-257 melanoma
[15] = system: M14 melanoma
[16] = system: HCT-15 colon
[17] = system: COLO 205 colon
[18] = system: MALME-3M melanoma
[19] = system: SF-295 CNS

Measured: growth

C=C(C)[C@H]1CC/C(C)=C/CC[C@]2(C)O[C@H]2CC/C(C=O)=C\C1O (some centres not stated)
inactive: [1] 112% | [2] 106% | [3] 111% | [4] 104% | [5] 113% | [6] 108% | [7] 115% | [8] 106% | [9] 124% | [10] 92.4% | [11] 111% | [12] 106% | [13] 106% | [14] 154% | [15] 115% | [16] 118%

c1cncc(CNc2ccccc2-c2nnc(Nc3ccc4c(c3)OCO4)o2)c1
active: [2] -14% | [4] 9.93% | [5] 3.02% | [17] -39.8% | [8] 1.3% | [11] -2.33% | [19] 5.25% | [13] 0.107% | [15] 9.13%
inactive: [1] 18% | [3] 46.6% | [6] 20% | [7] 37% | [18] 32.1% | [10] 16.3% | [12] 33.5% | [14] 56.2% | [16] 10.2%

COc1cc(C2=NN(C(C)=O)C(c3ccc(OC(C)=O)cc3OC(C)=O)O2)c(OC(C)=O)c2ccccc12 (configuration not stated)
inactive: [1] 38% | [2] 27% | [3] 19.6% | [7] 11.2% | [17] 10.4% | [8] 26.8% | [10] 34.2% | [12] 19.7% | [19] 22.2% | [16] 32.8%
active: [4] 9.82% | [5] -7.78% | [6] 8% | [9] 6.47% | [13] 7.95% | [14] -8.85% | [15] 5.99%

Nc1ccc2c(c1)/C(=N/O)c1cc([N+](=O)[O-])ccc1-2
inactive: [1] 71.5% | [2] 76.3% | [3] 42% | [4] 27.3% | [5] 55.1% | [6] 49.2% | [7] 63.1% | [17] 104% | [8] 46.4% | [9] 22.9% | [18] 57.9% | [10] 91.7% | [11] 85% | [12] 62.6% | [13] 60.1% | [14] 81% | [15] 49.4% | [16] 61.2%

CC/C(=C\c1ccc(N(C)C)cc1)c1ccncc1
active: [18] 9.47%
inactive: [1] 63.3% | [2] 74.8% | [3] 94.6% | [4] 14.3% | [6] 43.5% | [7] 54.6% | [17] 36.1% | [8] 85% | [9] 16.2% | [10] 51.6% | [11] 91.1% | [12] 71.7% | [19] 49% | [13] 58.6% | [14] 75% | [15] 29.6% | [16] 37.5%

Cc1nn(-c2ccc(Br)cc2)c2nc3c(nc12)C(=O)C(=O)c1ccccc1-3
inactive: [1] 87.2% | [2] 96.9% | [3] 104% | [4] 97.3% | [5] 98.3% | [6] 100% | [7] 102% | [17] 89.6% | [8] 124% | [18] 91.2% | [10] 78.7% | [11] 111% | [12] 101% | [19] 97.5% | [14] 98.6% | [15] 98.2% | [16] 90.5%

N#Cc1c(N2CCOCC2)nc2sc3cc(Cl)ccc3n2c1=N
inactive: [1] 88.2% | [2] 88.3% | [3] 117% | [4] 91.4% | [5] 93.7% | [6] 102% | [7] 95.3% | [8] 110% | [9] 106% | [18] 117% | [10] 75.9% | [11] 72.7% | [12] 94.4% | [19] 118% | [13] 97.3% | [14] 103% | [15] 111% | [16] 102%

Clc1ccccc1[C@@H]1C[C@@H]2Cc3cc(Br)c4ccccc4c3N1O2
inactive: [1] 50.8% | [2] 73.5% | [3] 61% | [4] 18.1% | [5] 20% | [6] 48% | [7] 56.1% | [17] 33.1% | [8] 61% | [9] 10% | [10] 39% | [11] 39.3% | [12] 46.1% | [19] 24.6% | [14] 47.4% | [15] 20.8% | [16] 35.7%
active: [13] 6.71%

Cc1nn(-c2ccccc2)c(Cl)c1C(CC(=O)c1ccc(Cl)cc1)CC(=O)c1ccc(Cl)cc1
inactive: [1] 87.2% | [2] 88.6% | [3] 99% | [4] 90.1% | [5] 71.6% | [6] 84.3% | [7] 81.8% | [17] 98.5% | [8] 103% | [18] 94.7% | [10] 80.5% | [11] 92.2% | [12] 91.3% | [19] 92.4% | [14] 100% | [15] 83.9% | [16] 86.6%
